Source: PubChem (National Center for Advancing Translational Sciences (NCATS))
This is a sample that favours compounds with a hit; in the whole collection about 9.9% have one here.
HPGD inh = blocks human HPGD enzyme activity | P15428 | purified HPGD, NADH fluorescence kinetic, PGE2 substrate | Potency, µM, without a hit: at the highest dose activity change, negative = inhibition, usual class: inhibitors | actives 4.3% (n = 150,000) | AID 894
Target sequence (P15428 whole entry, looked up): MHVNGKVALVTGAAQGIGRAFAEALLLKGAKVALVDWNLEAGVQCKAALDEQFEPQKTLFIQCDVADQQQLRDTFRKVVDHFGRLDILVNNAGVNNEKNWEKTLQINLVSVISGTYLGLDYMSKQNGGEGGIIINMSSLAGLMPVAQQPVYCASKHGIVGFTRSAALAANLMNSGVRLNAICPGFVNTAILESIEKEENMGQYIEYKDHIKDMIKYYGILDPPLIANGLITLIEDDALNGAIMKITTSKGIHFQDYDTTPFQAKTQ
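NADH formation kinetics: reaction with 30 uM PGE2 and 1 mM NAD+ (final), 20 nM enzyme, Tris-HCl pH 8 with Tween 20, after 15 min compound preincubation at room temperature. Fluorescence change, last versus first of five reads.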
KDM4E inh = JMJD2E (human) inhibition. JMJD2E catalytic domain, FDH-coupled NADH fluorescence (FDH is formaldehyde dehydrogenase). Potency, µM (titrated, usually from 57.1 µM), for inactives: at the highest dose activity change, negative = inhibition, most hits filed as inhibitors. actives 1.6% (n = 230,000). AID 2147;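 note: 0% = wells with enzyme and -100% = buffer wells without enzyme; nearly all actives have a fitted effect of over 50% in size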
Tau ThT inhib = tau fibrillization inhibition (ThT binding). P10636. recombinant tau K18 P301L, heparin-induced fibrillization, ThT fluorescence. Potency, µM (doses to about 57.4 µM), without a hit: at the top dose activity, negative = inhibition, actives largely listed as inhibitors. actives 2.1% (n = 270,000); active = well fitted curve in the direction sought with a large enough effect; inconclusive = small, poorly fitted or top-dose-only effect, or another doubt; inactive = no such curve, though single readings can be large; an effect the other way counts as inactive or inconclusive; note: nearly all actives have a fitted effect of over 55% in size
Target sequence (P10636 561-689 P618L limits assumed): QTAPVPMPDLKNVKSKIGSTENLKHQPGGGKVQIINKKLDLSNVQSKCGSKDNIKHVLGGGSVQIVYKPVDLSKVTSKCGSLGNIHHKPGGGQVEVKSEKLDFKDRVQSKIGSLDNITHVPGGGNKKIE
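Using a mix of unlabeled (15 uM) and Alexa 594-labeled (0.24 uM) tau K18 P301L, heparin-triggered fibrillization over 6 hr at 37 C was scored by ThT fluorescence.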
Tau fibril FP = inhibitors of human tau fibril formation; K18 P301L tau heparin fibrillization, Alexa594 FP, 6 h; P10636; actives 0.39% (n = 280,000); AID 1468; Potency, µM (highest dose often 57.7 µM), without a hit: at the highest dose activity, negative = inhibition, most hits filed as inhibitors; active = well fitted curve in the direction sought with a large enough effect; inconclusive = small, poorly fitted or top-dose-only effect, or another doubt; inactive = no such curve, though single readings can be large; an effect the other way counts as inactive or inconclusive; note: nearly all actives have a fitted effect of over 55% in size
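Human tau K18 […] P301L fragment, 15 uM unlabeled plus 0.24 uM Alexa 594-labeled tau (final), with compound and 20 uM heparin in 100 mM sodium acetate pH 7; 6 hr at 37 C, then Alexa 594 FP read.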
Tau fluor counter = counter-screen for tau fibril formation inhibitors | tau K18 P301L Alexa594 fluorescence, heparin fibrillization | AID 1463 | actives 0.93% (n = 280,000) | Potency, µM (series often up to 57.7 µM), for the others: top-dose activity change, negative = decrease; active = well fitted curve in the direction sought with a large enough effect; inconclusive = small, poorly fitted or top-dose-only effect, or another doubt; inactive = no such curve, though single readings can be large; an effect the other way counts as inactive or inconclusive; note: nearly all actives have a fitted effect of over 55% in size
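Human tau K18 P301L (15 uM unlabeled, 0.24 uM Alexa 594-labeled) in 100 mM sodium acetate pH 7 with 20 uM heparin, 6 hr at 37 C. ThT 30 uM added, 1 hr ambient; Alexa 594 FP and total fluorescence read at 555/632 nm.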
ALDH1A1 inh = blocks purified human ALDH1A1 activity; P00352; Purified ALDH1A1, NADH fluorescence, propionaldehyde substrate; Potency, µM (series often up to 75.3 µM), without a hit: top-dose activity, negative = inhibition, hits mostly inhibitors; actives 7.3% (n = 220,000);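 note: plate controls were no enzyme wells and a reference inhibitor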
* marks the source's active call; other numbers are inactive results; ? = inconclusive; . = no result given; [ ] = remark or other dose. Unless noted, calls come from the whole dose curve; as a rule, active = well fitted inhibition curve with a large enough effect (not every such curve was filed as active); inconclusive = small, poorly fitted or top-dose-only effect, or another doubt; inactive = no such curve, though single readings can be large or run the other way. Unless noted, % is set by controls: 0 for no effect and ±100 for the full control effect; potency is the fitted concentration of half-maximal effect.

SMILES	HPGD inh	KDM4E inh	Tau ThT inhib	Tau fibril FP	Tau fluor counter	ALDH1A1 inh
Cc1ccc(N=Cc2cc3c(cc2O)OC(N)=C(C#N)C3c2ccccc2)cc1 (stereo not given)	-18%	?	?	?	-28%	-6%
Cc1cc(/C=C2/SC(=S)N(c3ccc([N+](=O)[O-])cc3)C2=O)c(C)n1-c1cccnc1	?	-28%	?	2%	-24%	1.3µM*
CCN(c1ccccc1)S(=O)(=O)c1nnc(NC(=O)COc2ccccc2F)s1	.	.	4.5µM*	?	-21%	.
CCOC(=O)c1c(C)oc2nc(C)nc(NCCCN3CCN(c4cc(Cl)ccc4C)CC3)c12	.	.	-12%	6%	-3%	.
Cc1[nH]c2ccccc2c1CN1CCC(Cc2ccccc2)CC1	.	25µM*	?	10%	-25%	?
COC(=O)c1c(C)n(-c2ccccc2)c2ccc(O)cc12	?	?	?	-10%	-29%	-14%
CC(=O)c1ccc(NC(=O)Nc2ccncc2)cc1	.	-11%	5%	-1%	4%	-3%
O=S(=O)(NC1CCN(Cc2ccccc2)CC1)c1ccc2ccccc2c1	.	-8%	-8%	2%	-10%	22µM*
NNC(=O)CS(=O)(=O)Nc1ncccn1	-8%	.	.	.	.	16%[13.5 µM]
Cc1ccc(N=C2NC(=O)/C(=C/C=C/c3ccco3)S2)cc1	-23%	25µM*	6.3µM*	?	?	4.5µM*
COc1ccc2ncc(S(=O)(=O)c3ccccc3)c(N3CCC4(CC3)OCCO4)c2c1	0%	-3%	8%	1%	2%	7.9µM*
CCN1CCN(C(=O)c2ccc(CN(c3ccccc3)S(=O)(=O)c3ccccc3)cc2)CC1	14µM*	2%	0%	-1%	-4%	-6%
O=C(CC1SC(=Nc2ccccc2)N(CCc2c[nH]c3ccccc23)C1=O)Nc1ccccc1F (stereo not given)	-18%	-7%	-15%	-6%	13µM*[quencher]	-10%
COc1cc(/C=C2\SC(=S)N(N3CCOCC3)C2=O)ccc1O	.	1%	-7%	-5%	0%	.
COc1ccc(CCNC(=O)c2csc3c2CCCCC3)c(OC)c1	.	.	-2%	-10%	-7%	.
COc1ccccc1-n1c(SCC(N)=O)nnc1-c1ccc(S(=O)(=O)N2CCCCC2)cc1	-6%	-3%	-9%	-13%	-14%	4.5µM*
CO[C@H]1COC(=O)[C@H](C)NC(=O)C/C=C\[C@@H](C)[C@@H](NS(=O)(=O)c2ccc(C)cc2)COC(=O)C/C=C\[C@@H]1C	.	.	-14%[11.5 µM]	0%[11.6 µM]	-16%[11.6 µM]	6%[13.5 µM]
COc1cccc(C(=O)N/N=c2\oc3c(OC)cccc3cc2C(=O)NCc2ccccc2)c1	-2%	-1%	-16%	4%	-14%	0.32µM*
COc1ccc(Cn2c(N)c(C#N)c3nc4ccccc4nc32)cc1	?	?	-23%	10%	-23%	?
CCNC(=O)NC(=O)C(C)Sc1nc2cc(C(=O)OC)ccc2c(=O)n1-c1ccccc1 (stereo not given)	-7%	?	-12%	2%	-13%	22µM*
CCn1c(N2CCN(CC(=O)c3c(C)n(C)c4ccccc34)CC2)nc2c1c(=O)[nH]c(=O)n2C	0%	5%	-12%	0%	-3%	?
COc1ccc(-c2n[nH]c3c2cnc2ccc(F)cc23)cc1	.	.	-7%	-2%	-1%	.
CCOc1ccccc1C1C2C(=O)N(c3ccccc3)C(=O)C2ON1c1ccccc1 (stereo not given)	-18%	-18%	-8%	-3%	-15%	22µM*
Cc1cc(=O)oc2cc(OCC(=O)N3CCc4ccccc4C3)ccc12	?	?	?	1%	-1%	?
CS(=O)(=O)N1N=C(c2cccs2)CC1c1ccc(Cl)o1 (stereo not given)	.	1%	-2%	-5%	-3%	-15%
SMILES	HPGD inh	KDM4E inh	Tau ThT inhib	Tau fibril FP	Tau fluor counter	ALDH1A1 inh
COc1cccc(NC(=S)NNC(=O)c2ccccc2OC(F)F)c1	?	9%	?	7%	-11%	25µM*
O=C(NNC(=O)C1CC2CCC1C2)c1sc2ccccc2c1Cl (stereo not given)	-10%	-10%	5%	?	0%	25µM*
CC(C)(C)N(NC(=O)c1ccccc1)C(=O)c1ccc(C(=O)N(NC(=O)c2ccccc2)C(C)(C)C)cc1	0%	3%	-5%	-5%	-3%	3%
O=C(/C=C/c1cccs1)Nc1ccc(Br)cn1	-10%	7%	-16%	9%	-12%	5%
O=c1cc2c(=O)oc3cc(O)c(O)oc3c2c(O)c1O	.	4µM*	4.5µM*	?	-29%	-9%
CC1CC1C(=O)Nc1nc(-c2ccccc2)cs1 (stereo not given)	-20%	-4%	-1%	11%	-11%	10µM*
Cc1ccc(Cn2cccc2C2=NC(C)(C)CO2)cc1	.	.	5%	-1%	-2%	.
COc1ccc2c(c1)c1c(c(=O)n(-c3ccccc3C)c(=O)n1Cc1c(F)cccc1Cl)n2C	.	.	4%	2%	4%	.
CN(Cc1cccs1)S(=O)(=O)c1cccs1	28µM*	6%	1%	0%	-7%	?
CCOC(=O)Cn1c(=O)n(CC2CCCO2)c2nc(-c3cc(OC)ccc3OC)nc(C(N)=O)c21 (stereo not given)	.	.	-2%	-5%	-3%	.
CCCCNC(=O)c1ccc2nc(-c3ccco3)c(-c3ccco3)nc2c1	25µM*	?	16µM*	?	?	5µM*
CN1Cc2c(C(=O)OC(C)(C)C)ncn2-c2ccsc2C1=O	-6%	-22%	-7%	7%	-3%	11µM*
CN(C)c1ccc(NC(=O)Cn2cc3c(n2)CCCC3)cc1	-13%	-5%	?	3%	-18%	-4%
OC[C@@H]1O[C@@H](O)[C@H](N=Cc2ccc3c(c2)OCO3)[C@@H](O)[C@@H]1O	-5%	.	.	.	.	?
COc1ccc(C(c2c[nH]c3ccccc23)c2c[nH]c3ccccc23)cc1O	-11%	-18%	?	?	14µM*[quencher]	-11%
CC(C)C(c1nnnn1Cc1ccccc1)N1CCc2ccccc2C1 (stereo not given)	-16%	?	?	?	-19%	10µM*
CCC(C)OC(=O)/C(C#N)=C/c1ccc(-c2ccc(Br)cc2)o1 (stereo not given)	.	.	-18%	5%	-23%	.
CC1CC(=O)C2=C(C1)Nc1ncnn1C2c1ccccc1 (stereo not given)	-25%	6%	-9%	-3%	-13%	18µM*
FC(F)(F)c1cc(-c2cccs2)nc2nc(N3CCOCC3)sc12	.	?	-6%	2%	3%	?
Cc1cc(C(=O)CCl)c(C)n1-c1c(C)n(C)n(-c2ccccc2)c1=O	.	0%	-10%	-2%	9%	13µM*
CC1CCCN(c2ccc(C(=O)NCc3cccs3)cn2)C1 (stereo not given)	28µM*	-21%	-16%	-1%	-8%	?
